# High-throughput results: PubChem BioAssay, several laboratories
# BaF3 parental – parental Ba/F3 cell viability inhibition, counter-screen for JAK2V617F inhibitor project, murine pro-B, CellTiter-Glo luminescence | inhibition, % at 5.6 µM | 220,000 tested, 1.1% active | AID 1486, 2009 | CellTiter-Glo ATP luminescence;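 active = inhibition above a per-campaign cutoff, the mean inhibition of all tested compounds plus 3 SD, cut at about 27% in these data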
# KLF5 inhibitor – KLF5 expression inhibitors, primary screen, DLD-1 cells, luminescence; DLD-1 KLF5 promoter-luciferase reporter; inhibition, % at 5 µM; 290,000 tested, 0.23% active; AID 1700, 2009;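 active = inhibition above a per-plate limit of that plate's mean compound inhibition plus 3 SD, cut at about 60% in these data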;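 also: higher means less KLF5 promoter-driven luciferase light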
# IEC-6 tox – cytotoxicity in IEC-6 intestinal epithelial cells, primary screen, cytotoxicity control for KLF5 inhibitor project, cell-based, luminescence. IEC-6 cytotoxicity, luminescence viability. 290,000 tested, 0.78% active. inhibition, % at 5 µM; in the data active = inhibition above about 22%
# aSyn 5UTR inh – MLPCN primary screen, SNCA 5' untranslated region; AID 1813, 2009; alpha-synuclein 5'UTR reporter, inhibitor activity; inhibition, % (tested at 7.5 µM); 300,000 tested, 0.82% active; in the data active = inhibition above about 60%;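 also: H4 neuroglioblastoma cells stably carrying SNCA 5'UTR luciferase fusion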
# APP 5UTR inh – inhibitors of APP translation via 5'UTR reporter, primary screen, APP 5'UTR luciferase, SH-SY5Y cells; SH-SY5Y APP 5'UTR-luciferase reporter, luminescence; 190,000 tested, 0.82% active; inhibition, % at 2 µM;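 active = inhibition above a set limit, derived from the sample mean plus 3 SD, cut at about 45% in these data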
# Ba/F3 V617F tox – reduced viability of JAK2V617F-dependent Ba/F3 cells, primary screen, JAK2V617F inhibitor project, cell-based, Ba/F3 EpoR-JAK2V617F, luminescence; inhibition, % at 5.6 µM; 220,000 tested, 1.1% active; AID 1446, 2008; ATP luminescence;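 active = inhibition above the campaign mean plus 3 SD over all tested compounds, cut at about 24% in these data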;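 also: cytokine-independent growth of Ba/F3 cells driven by EpoR plus mutant JAK2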
# BaF3 tox 2 – parental Ba/F3 cell viability inhibition, counter-screen for JAK2V617F inhibitor project, murine pro-B, CellTiter-Glo luminescence | shares compounds with Ba/F3 V617F tox | inhibition, % at 5.6 µM | cells kept alive by added IL-3 | 580 tested, 31% active | AID 1520, 2009;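 active = cell growth inhibition above the hit limit set in the earlier mutant JAK2 cell screen, cut at about 27% in these data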
# JAK2V617F confrm – viability loss in Ba/F3 EpoR-JAK2V617F cells, confirmation, JAK2V617F inhibitor project, cell-based, luminescence, triplicate. shares compounds with Ba/F3 V617F tox. CellTiter-Glo luminescence. inhibition, % at 5.6 µM. 580 tested, 66% active. AID 1521, 2009;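 active = mean inhibition above the hit cutoff derived in the earlier primary screen, cut at about 25% in these data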;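 also: higher means lower luminescence from reduced cell ATP and viability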
# A number is an active result; 0 = inactive; - = no result given. In the library only some 2.2% were active in any assay of this set; here they are far more common.
SMILES,BaF3 parental,KLF5 inhibitor,IEC-6 tox,aSyn 5UTR inh,APP 5UTR inh,Ba/F3 V617F tox,BaF3 tox 2,JAK2V617F confrm
COc1ccc(C)cc1NC(=O)C1CCN(C(=O)c2ccc(C(C)(C)C)cc2)CC1,-,0,0,0,-,-,-,-
COCCCN=C1NN=C(c2cc(C)n(Cc3ccco3)c2C)CS1,0,0,0,93.7,94.3,79.0,78.0,96.9
COc1ccc(C(=O)OCC(=O)NCc2ccccc2)c(OC)c1OC,0,0,0,0,0,103,0,0
Cc1cc(C)n2nc(SCCOc3ccccc3)nc2n1,0,0,0,0,0,0,-,-
CCCN1CCC(=NNc2ccc(S(=O)(=O)N3CCOCC3)cc2[N+](=O)[O-])CC1,0,0,0,64.1,88.1,0,-,-
CC(=O)Oc1ccc(OC(C)=O)c(SCCCCCCl)c1,0,0,0,0,83,85,102,97
O=C1N/C(=C\c2ccccc2)c2ccccc21,0,0,0,0,0,38.4,0,44.8
COC(=O)Cn1cnc2c(nnn2-c2ccc(OC)cc2)c1=O,-,0,0,0,-,-,-,-
CC(=O)/C(C[N+]1(C)CCCCC1)=N\O,0,0,0,0,0,0,-,-
Nc1ccc2c(c1)C(=O)C(=O)c1ccccc1-2,0,0,0,130,88,44,107,99
Cc1ccc(C)c(Sc2ccc(NC(=O)CCl)cc2)c1,0,0,0,0,60,50,0,86
Cc1ccccc1Oc1cc(-n2ncc(Cl)c(Cl)c2=O)ncn1,0,0,0,-,94.7,33.6,100.2,99.7
c1ccc(N2CCN(c3nc4cc5c(cc4s3)OCCO5)CC2)cc1,0,0,0,0,0,0,-,-
O=C(NCCCn1ccnc1)c1ccc(S(=O)(=O)N2CCCCCC2)cc1,0,0,0,0,0,0,-,-
Cc1[nH]c(=O)nc2c1CCC2,0,0,0,0,0,30,0,0
O=C(c1cnn2c(-c3ccccc3)cc(-c3ccccc3)nc12)N1CCN(Cc2ccccc2)CC1,-,-,-,0,-,-,-,-
O=C(CSc1ccc(-c2ccccc2)nn1)Nc1ccc2c(c1)OCCO2,0,0,0,0,0,46,0,0
O=C(OCC(=O)N1CCN(C(=O)c2ccco2)CC1)c1ccccc1NCCO,-,-,-,0,-,-,-,-
Cc1ccc(C)c(-n2c(=O)c(C#N)cc3c(=O)n4ccccc4nc32)c1,0,0,0,0,0,61,0,0
Cc1c(NC(=O)COC(=O)c2cc(-c3ccc(-c4ccccc4)cc3)nc3ccccc23)c(=O)n(-c2ccccc2)n1C,0,0,0,0,0,30.1,58.9,72.0
O=[N+]([O-])c1cc(Oc2cccnc2)cc([N+](=O)[O-])c1,0,0,0,0,0,0,-,-
O=C(C[n+]1cccc(CNC(=O)c2ccc(OC(F)F)cc2)c1)c1ccccc1,0,0,0,0,0,0,-,-
CCOC(=O)c1[nH]c2c(c1C)C(=O)CC(c1ccc(OC)c(OC)c1)C2 (configuration not stated),0,0,0,0,0,0,-,-
COC(=O)C(C(=O)OC)C(C)C(C(=O)OC)C(=O)OC,0,0,0,0,0,61,0,0
Cc1cccc(C)c1NC(=O)CNC(=O)c1cn(-c2ccccc2)nc1-c1ccccc1,-,0,0,0,-,-,-,-
SMILES,BaF3 parental,KLF5 inhibitor,IEC-6 tox,aSyn 5UTR inh,APP 5UTR inh,Ba/F3 V617F tox,BaF3 tox 2,JAK2V617F confrm
O=[N+]([O-])c1cc(Cl)ccc1Sc1cccc2cccnc12,0,0,0,0,0,0,-,-
COC1(OC)C(/C=C/c2ccc(C)cc2)C(C#N)(C#N)C1(OC)OC (configuration not stated),0,0,0,0,0,37,0,50
COc1ccc(CCn2c(-c3ccc(OC)cc3)nc3c(c(=O)c4ccccc4n3C)c2=O)cc1,0,0,0,0,-,0,-,-
Cc1cccn2cc(-c3cc4ccccc4oc3=O)nc12,89.8,0,0,0,0,0,-,-
Clc1ccc2ccc3cccnc3c2n1,-,0,0,0,-,-,-,-
Cc1ccc(Cl)cc1N1CCN(CC(O)COCc2ccco2)CC1 (configuration not stated),0,0,0,0,0,98.5,0,0
CCOC(=O)C(=NC1CCCCC1)NNc1cccc(C(F)(F)F)c1,0,0,0,0,0,36,0,0
Cc1ccc(CN2CCC(=O)N2)cc1,-,0,0,0,-,-,-,-
O=C(OCc1ccc(Br)cc1F)c1cc2ccccc2oc1=O,-,0,0,0,-,-,-,-
Cc1nnc(N/N=C/c2ccc(Br)cc2)n1N,-,0,0,0,-,-,-,-
COc1cccc(/C=N/Nc2cc(-n3nc(C)cc3-c3ccccc3)ncn2)c1O,0,0,0,110,71,0,-,-
Cc1nc2c(=O)n(C)c(=O)n(C)c2nc1Cl,0,0,0,0,46,39,0,62
CCOC(=O)Cc1ccc(NC(=O)c2ccc(C(C)(C)C)cc2)cc1,0,0,0,104,71,0,-,-
CC1CCCC(NC(=O)CCC(=O)NCc2ccccc2)C1C (configuration not stated),-,0,0,0,-,-,-,-
CC(=O)c1nn(-c2cccc(Br)c2)cc1C(=O)c1ccccc1,0,0,0,0,0,55.5,0,0
CC(=O)CSc1ccc(-c2nc3ccccc3[nH]2)cn1,-,0,0,0,-,-,-,-
CCOc1cc(C(=S)N2CCOCC2)ccc1OC(=O)c1ccc(C)cc1,-,0,0,0,-,-,-,-
Cc1ccc(-c2cn(-c3ccc(SC(F)F)cc3)c3[n+]2CCC3)cc1,66.0,0,0,0,0,66.6,-,-
COc1cc2c(cc1NC(=O)c1cccc([N+](=O)[O-])c1C)oc1ccccc12,0,0,0,0,0,53,0,0
COc1ccc(C(=O)Nc2ccc3c(c2)C(=O)c2ccccc2C3=O)cc1OC,0,0,0,0,0,0,-,-
Cc1c(Cl)cccc1-c1ccc(CNCc2ccccn2)o1,-,0,0,0,-,-,-,-
Cc1[nH]n(-c2ccccc2)c(=O)c1N=Nc1ccc(C(N)=O)cc1,-,0,0,0,-,-,-,-
CCOC(=O)N1CCN(c2c(F)cc3[nH]c(=S)[nH]c3c2Br)CC1,0,0,0,0,0,27.8,0,25.3
O=C1C=CC(=O)N1CCNc1ncc(C(F)(F)F)cc1Cl,0,0,0,0,74,48,0,82
Oc1ccc(/C=N/N2CCN(C3c4ccccc4-c4ccccc43)CC2)cc1O,0,0,0,0,-,70,0,90
C=CCOc1c(Br)cc(CNc2ccc3[nH]c(=O)[nH]c3c2)cc1OCC,0,0,0,0,0,32,35,74
CC(Cl)C(=O)Nc1c2c(nn1-c1ccccc1)CSC2 (configuration not stated),-,0,0,0,-,-,-,-
